# ALOX12 inh: inhibitors of human 12S-lipoxygenase ALOX12. purified 12hLO, xylenol orange hydroperoxide absorbance. P18054. Potency, µM (series often up to 108 µM), for inactives: at the top dose activity change, negative = inhibition, most hits filed as inhibitors. actives 1.1% (n = 580,000). AID 1671190; also: potency is read from the fitted curve at half-maximal effect
# Target sequence (P18054 whole entry, looked up): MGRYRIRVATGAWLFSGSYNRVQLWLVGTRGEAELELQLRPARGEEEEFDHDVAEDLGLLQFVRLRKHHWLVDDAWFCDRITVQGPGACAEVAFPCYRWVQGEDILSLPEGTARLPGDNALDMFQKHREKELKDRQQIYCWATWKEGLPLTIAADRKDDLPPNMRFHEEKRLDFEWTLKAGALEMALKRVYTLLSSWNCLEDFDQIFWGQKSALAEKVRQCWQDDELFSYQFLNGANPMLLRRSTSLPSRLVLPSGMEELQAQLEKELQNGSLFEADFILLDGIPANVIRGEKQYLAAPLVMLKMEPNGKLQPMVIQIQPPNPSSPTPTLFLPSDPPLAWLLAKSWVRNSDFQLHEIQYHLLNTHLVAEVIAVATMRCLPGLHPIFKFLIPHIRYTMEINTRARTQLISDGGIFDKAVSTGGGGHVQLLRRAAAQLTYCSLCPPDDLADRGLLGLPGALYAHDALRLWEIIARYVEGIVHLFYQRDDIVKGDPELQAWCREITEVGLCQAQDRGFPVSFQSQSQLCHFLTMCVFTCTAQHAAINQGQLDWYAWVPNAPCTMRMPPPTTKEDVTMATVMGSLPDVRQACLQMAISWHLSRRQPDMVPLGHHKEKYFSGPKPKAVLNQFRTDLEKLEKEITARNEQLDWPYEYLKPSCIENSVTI
#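 Purified human 12hLO at 150 nM in 25 mM Hepes, 0.01% Triton X-100, pH 7.0, preincubated 15 min at room temperature with compound. Reaction started with 40 uM arachidonic acid, 30 min at room temperature. Hydroperoxide measured by Fe-xylenol orange, 573/405 nm absorbance ratio.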
# HT1080 IDH1KD tx: HT-1080 IDH1 knockdown cell toxicity (counter line); HT-1080 IDH1 knockdown viability, ATP luminescence, 48 h; Potency, µM (highest dose often 46.1 µM), for inactives: at the top dose activity, negative = toxicity, most hits filed as cytotoxic; actives 2% (n = 360,000); AID 686971;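 also: potency is read from the fitted curve at half-maximal effect; 0% = DMSO wells and -100% = cell-free medium wells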
#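 In this qHTS, HT-1080 cells depleted of IDH1 are exposed for 48 h at 37 °C to compound titrations. Toxicity is scored from CellTiter-Glo luminescence, with DMSO as full viability and medium alone as none.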
# IL-1B inflam inh: blocks inflammasome-driven IL-1 beta release | THP-1 LPS/ATP IL-1B secretion, AlphaLISA, 16 h; stronger effect = lower value | actives 4.7% (n = 360,000) | AID 743279 | activity change, % at 57.5 µM; in the data active = activity change below about -50%; inconclusive = mostly about -30% to -49%
#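 THP-1 cells pretreated 1 hr with compounds (up to 57.5 uM final), then stimulated with LPS (250 ng/mL final) plus ATP (1.25 mM final); secreted IL-1B measured by AlphaLISA after 16 hr, decreased signal indicating inhibition.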
# TDP1 cell noCPT: qHTS for Inhibitors of human tyrosyl-DNA phosphodiesterase 1 (TDP1): qHTS in cells in absence of CPT. DT40 Tdp1-/- hTDP1 cells, no CPT, ATP luminescence, 48 h. Potency, µM (series often up to 46.2 µM), without a hit: at the top dose activity change, negative = growth inhibition, most hits filed as inhibitors. actives 15% (n = 420,000); also: potency is read from the fitted curve at half-maximal effect; nearly all actives have a fitted effect of over 55% in size
#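 Chicken DT40 Tdp1-/- cells complemented with human TDP1, screened without camptothecin (DMSO vehicle only), 400 cells/well. Compounds pin-transferred, cells incubated at 37 °C for at least 48 hr. Growth read as ATP-dependent luminescence (CellTiter-Glo, 30 min at RT).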
# HT1080NT lethal: kills 2HG-producing HT-1080-NT fibrosarcoma cells. HT-1080-NT fibrosarcoma viability, CellTiter-Glo ATP luminescence, 48 h. actives 1.6% (n = 360,000). Potency, µM (highest dose often 46.1 µM), for the others: top-dose activity, negative = less viability, actives largely listed as cytotoxic;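 also: NT is the 2HG producing partner of a matched IDH1 knockdown line; potency is read from the fitted curve at half-maximal effect; 0% = DMSO-treated cells and -100% = media-only wells without cells; nearly all actives have a fitted effect of over 55% in size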
#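 Luminescent CellTiter-Glo readout after 48 hours of compound exposure at 37 degrees C defined viability of HT-1080-NT cells. Activity was normalized to DMSO wells and cell-free media wells; concentration-response curves were fitted and assigned curve classes.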
# DT40 TDP1 CPT: growth inhibition of DT40 Tdp1-/-;hTDP1 cells with camptothecin (screen for TDP1 inhibitors) | chicken DT40 Tdp1-/-;hTDP1 cells + 20 nM CPT, ATP luminescence, 48 h | Potency, µM (top dose mostly 46.2 µM), without a hit: at the top dose activity change, negative = growth inhibition, hits mostly inhibitors | actives 12% (n = 420,000) | AID 686979; also: potency is read from the fitted curve at half-maximal effect; nearly all actives have a fitted effect of over 55% in size
#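 Chicken DT40 Tdp1-/- cells complemented with human TDP1, 400 cells/well, exposed to compounds plus 20 nM camptothecin for at least 48 h at 37 C; viability read as ATP content by CellTiter-Glo luminescence.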
# Starred values were filed as active, the others as inactive; i = inactive; ? = inconclusive; / = not tested or not shown; [ ] = another dose, or the depositor's remark. Shown is part of a subset that was picked to be rich in hits. Unless noted, calls follow the shape of the dose curve; as a rule, active = well fitted curve in the direction sought with a large enough effect; inconclusive = small, poorly fitted or top-dose-only effect, or another doubt; inactive = no such curve, though single readings can be large; an effect the other way counts as inactive or inconclusive. Unless noted, % is scaled to controls: 0 for no effect and ±100 for the full control effect.
SMILES,ALOX12 inh,HT1080 IDH1KD tx,IL-1B inflam inh,TDP1 cell noCPT,HT1080NT lethal,DT40 TDP1 CPT
CCOC(=O)c1ccccc1NC(=O)/C(C#N)=C\c1cc(OC)ccc1O,-7.7%,/,/,/,/,/
COc1ccccc1N1CCN(c2ccc(-c3nc(-c4ccccc4)no3)cc2[N+](=O)[O-])CC1,-22.9%,/,/,9.2µM*,/,11.6µM*
O=C(Nc1ccc(Br)cn1)c1cccc(C(=O)Nc2ccc(Br)cn2)c1,-7.9%,-4.3%,40.4,?,-3.8%,?
Cc1ccc(-c2csc(N)c2C#N)c(C)c1,22.4µM*,/,/,/,/,/
Cc1cc(C)cc(NC(=O)CSc2nc(=O)n(CCCN3CCOCC3)c3c2CCCC3)c1,-18.0%,-6.0%,-52.3*,?,0.6%,-26.0%
CC1CN(CCS(=O)c2ccccc2)CC(C)O1 (stereo unspecified),-1.3%,/,/,/,/,/
CCCCCCN1C=C/C(=C\C=C(C#N)C#N)c2ccccc21,-3.7%,-15.3%,19.7,23.1µM*,-3.4%,?
COC(=O)C1(C)Cc2ccccc2C(=O)O1 (stereo unspecified),32.6%,/,/,/,/,/
O=C1CO[C@H]2CN(c3ncccn3)C[C@H]2N1CC1CCCCC1,28.2µM*,/,/,/,/,/
COc1ccccc1CNC(=O)c1cc(-c2cc(F)ccc2OC(C)C)n[nH]1,-7.9%,2.5%,-8.5,20.6µM*,7.7%,16.4µM*
COc1ccc(S(=O)(=O)N2CCOCC2)cc1NC(=O)CCNC(=O)c1ccc([N+](=O)[O-])cc1,?,5.8µM*,-20.0,7.31µM*,-3.1%[9.24 µM],?
C=C1/C(=C\C=C2/CCC[C@]3(C)C([C@H](C)CCCC(C)(C)O)CC[C@@H]23)C[C@@H](O)C[C@@H]1O (stereo partly specified),-1.5%[12.5 µM],/,/,-21.3%[4.12 µM],/,?
COc1cc(CNC(=O)Nc2nc(C(N)CCc3ccccc3)cs2)cc(OC)c1OC (stereo unspecified),-0.2%,?,-54.0*,?,?,?
Cc1ccc(C(=O)N2CCN(c3ccc(C(F)(F)F)cn3)CC2)c(C)c1,-24.2%,-17.6%,7.8,20.6µM*,-7.3%,16.4µM*
c1ccc(-c2cn3c4c(sc3n2)CCCC4)cc1,-13.4%,?,-17.0,?,11.2µM*,?
O=C(c1[nH]nc2c1COc1ccccc1-2)N1CCC(Cc2nncn2CC2CC2)CC1,110.1%,/,/,/,/,/
NS(=O)(=O)c1ccc(F)c(C(=O)NC2CCc3[nH]ncc3C2)c1 (stereo unspecified),-8.7%,/,/,/,/,/
CCCNC(=O)c1ccc2c(=O)n(CCOC)c(SCC(=O)c3ccccc3)nc2c1,-2.6%,/,/,/,/,/
CC#CCOC(=O)c1c(C)nc2sc3c(c2c1N)CC[C@@H](O)C3,?,/,/,10.6µM*,/,-58.7%
COC(=O)/C(=C\c1ccc([N+](=O)[O-])cc1)NC(C)=O,-2.1%,/,/,/,/,/
CCC(=O)c1ccc(OCC(O)Cn2c(C)nc3ccccc32)cc1 (stereo unspecified),?,23.1µM*,24.4,18.4µM*,-0.6%,18.4µM*
COc1ccccc1C(=O)N1CCN(c2cccc(Cl)c2)CC1,6.4%,2.59µM*,47.0,1.64µM*,2.59µM*,1.84µM*
COCCN1CCCCCC(O)c2cc(C(=O)NC3CCC3)ccc21 (stereo unspecified),146.8%,/,/,/,/,/
CCOc1ccc(N(CC(=O)N2CCN(c3ccccc3OC)CC2)S(=O)(=O)c2ccc(F)cc2)cc1,16.3%,-9.4%,i,?,0.1%,?
COc1ccc(C2c3ccc4ccccc4c3Oc3ncn(CCN(C)C)c(=N)c32)cc1 (stereo unspecified),0.0%,?,-97.8*,20.6µM*,?,?
SMILES,ALOX12 inh,HT1080 IDH1KD tx,IL-1B inflam inh,TDP1 cell noCPT,HT1080NT lethal,DT40 TDP1 CPT
COCC1CN(C(=O)c2ccc(OC)cc2OC)CC12CCOCC2 (stereo unspecified),24.8%,/,/,/,/,/
CCC1NC(=O)c2cc3ccccc3cc2-n2c1nc1ccc(F)cc1c2=O (stereo unspecified),?,6.6%,-17.3,23.1µM*,4.2%,?
Cn1c(=O)c2c(ncn2CC(O)COc2ccc(C(C)(C)C)cc2)n(C)c1=O (stereo unspecified),-9.5%,/,/,/,/,/
O=C1N2CCCC2CN1C1CCN(Cc2ccccn2)CC1 (stereo unspecified),49.9%[176 µM],/,/,/,/,/
NC(=O)c1ccc(CC2CCN(C(=O)c3cnccn3)CC2)cc1,23.1%,/,/,/,/,/
COc1ccc(CCNc2nc3ccccc3c3nc(-c4cccc(C)c4)nn23)cc1OC,-1.2%,/,/,7.31µM*,/,?
CC(C)c1ccc(S(=O)(=O)N2CCN(Cn3ncc4ccccc4c3=O)CC2)cc1,-0.1%,/,/,/,/,/
COc1cc(-c2nc(C(=O)NC3CCCCC3)cc3c2[nH]c2ccccc23)cc(OC)c1OC,-0.6%,-20.2%,?,23.1µM*,-4.9%,16.4µM*
O=C(N/N=C\c1cc(Br)cs1)c1ccc(Cl)cc1,12.2%,/,/,/,/,/
CCOC(=O)N1CCN(C(=O)Cc2ccc(-n3c(=O)[nH]c4ccccc4c3=O)cc2)CC1,0.0%,12.7%,-1.4,-9.2%,20.2%,-1.3%
COc1ccc(-n2nc(C(=O)NCC(=O)N3CCN(c4ccccc4F)CC3)c3ccccc3c2=O)cc1,-0.5%,12.5%,-8.4,23.1µM*,0.0%,18.4µM*
O=C(NCCc1csc(-c2ccc(F)cc2)n1)c1ccc(Br)o1,-6.8%,/,/,?,/,23.1µM*
CCn1c(SCc2ccccc2)nnc1-c1cccs1,-3.3%,?,-21.6,6.51µM*,-7.7%,18.4µM*
CC(NCc1cc(Br)ccc1OCC(=O)NCc1ccccc1)c1ccccc1 (stereo unspecified),?,-17.6%,-68.0*,?,-3.0%,?
Cc1cc(C)c2oc(C(=O)N(Cc3ccc(Cl)cc3)C3CCS(=O)(=O)C3)cc(=O)c2c1 (stereo unspecified),-31.4%,/,/,/,/,/
O=S(=O)(NCCS(=O)(=O)N1CCN(c2ccccc2)CC1)c1ccccc1,-4.7%,-7.2%,-5.5,?,-12.8%,-18.5%
CCNC(=O)N1C(CC(=O)OCC)C(=O)NC2CCCCC21 (stereo unspecified),0.0%,16.9%,3.3,0.6%,12.4%,-2.8%

# High-throughput results (PubChem)
